Source: PubChem BioAssay (NCI)
About 83,000 compounds went through this panel and 20% of them were active in at least one assay; those are over-represented in the sample as a whole.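 How to read the values: 0–100, growth inhibition (40 = 60% inhibited); 0, no net growth; -100 to 0, cell death (-40 = 40% of starting cells died; -100 = all dead).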 Calls of active or inactive are those of the source. The calls were made as follows: active = growth percent below 10; inactive = the rest.

How the values were obtained:
Assay in all cases: NCI-60 one-dose screen, 48 h (100 = growth as untreated, 0 = no growth, -100 = all killed)
Conditions in all cases: 10 µM unless noted
[1] = tested on: HCT-15 colon
[2] = tested on: HT29 colon
[3] = tested on: SNB-75 CNS
[4] = tested on: SNB-19 CNS
[5] = tested on: U251 CNS
[6] = tested on: PC-3 prostate
[7] = tested on: SK-MEL-5 melanoma
[8] = tested on: UACC-62 melanoma
[9] = tested on: LOX IMVI melanoma
[10] = tested on: SK-MEL-28 melanoma

Measured: growth

CN1CCN(c2ccc3nc(-c4cc(C(C)(C)C)c(O)c(C(C)(C)C)c4)[nH]c3c2)CC1
inactive: [3] 58.8% | [4] 73.6% | [5] 16.5% | [6] 58.7% | [7] 74.9% | [8] 63.5% | [10] 57%
active: [1] -35.3% | [2] 6.14% | [9] -37.3%

CN1CCN(c2cc(F)c(NC3=C(Cl)C(=O)c4ncccc4C3=O)c(F)c2)CC1
active: [1] -8.53% | [5] -9.88% | [7] -91.7% | [8] -45.6% | [9] -70.3% | [10] -55.1%
inactive: [2] 11.2% | [3] 38% | [4] 96.3% | [6] 11.8%

CC1(C)CCCN1CCCN1c2ccccc2Sc2ccc(Cl)cc21
inactive: [1] 50.7% | [2] 26.4% | [3] 91% | [4] 69.1% | [5] 58.3% | [6] 52.6% | [9] 57.9%
active: [7] 2.18%

C=C(C)[C@@H]1CC[C@]2(CO)CC[C@]3(C)[C@H](CC[C@@H]4[C@@]5(C)CCCNC(C)(C)[C@@H]5CC[C@]43C)[C@@H]12
inactive: [3] 77.1% | [4] 49.6% | [6] 25.6% | [8] 43.2%
active: [1] 3.28% | [2] 2.58% | [5] 7.49% | [7] -82.5% | [9] -57.7% | [10] -65.4%

O=S(=O)(NCCCNc1nccc(-c2c(-c3cccc(O)c3)nc3occn23)n1)c1ccc(Br)cc1
inactive: [1] 102% | [2] 38.9% | [3] 97.4% | [4] 118% | [5] 104% | [6] 91.1% | [7] 47.1% | [9] 46.8% | [10] 35.5%
active: [8] 8.87%

CC(=O)c1c[nH]c2ccc(-c3ccnc(Nc4ccc(NC(=O)c5cccc(F)c5)c(CN5CCOCC5)c4)n3)cc12
active: [1] 0.545% | [2] 7.18% | [3] -56.1% | [4] 0.141% | [5] 8.5% | [6] -0.531% | [7] -74% | [8] -41.2% | [9] -3.87% | [10] 1.85%

CC(=O)c1cc2c(N)c(C(=O)Nc3cncc4ccccc34)sc2nc1C
inactive: [1] 95.4% | [2] 107% | [3] 91.5% | [4] 98.5% | [5] 106% | [6] 93.8% | [7] 98.5% | [8] 76.1% | [9] 98.9% | [10] 102%

C=Cc1cc[n+](CCCCCCCCCCCC)cc1
inactive: [1] 110% | [2] 99.2% | [3] 97.4% | [4] 103% | [5] 109% | [6] 110% | [7] 104% | [8] 105% | [9] 99.7% | [10] 111%

c1ccc(CCSc2ncnc3nc[nH]c23)cc1
inactive: [1] 98.2% | [2] 90.6% | [3] 98.7% | [4] 84.8% | [5] 91.1% | [6] 82.8% | [7] 85.1% | [9] 80.5%

COc1ccncc1C#Cc1cncc(C(=O)Nc2ccc(CN3CCN(C)CC3)c(C(F)(F)F)c2)c1
active: [9] -6.87%
inactive: [1] 16.9% | [2] 15.2% | [3] 65.7% | [4] 70.1% | [5] 62% | [6] 42.4% | [7] 34.2% | [10] 18.2%

CCCCCCCCN1C(=O)/C(=c2\sc3n(c2=O)C2C(NN=3)N(CC)C(=O)N2CC)c2ccccc21 (centres undefined)
active: [3] -13%
inactive: [1] 93.2% | [2] 100% | [4] 45.7% | [5] 46.2% | [6] 81.7% | [7] 96.9% | [8] 76.3% | [9] 81.9% | [10] 88.3%

COc1ccccc1/C=N/NC1=NC2C(N1)N(C)C(=O)N2C (centres undefined)
inactive: [1] 104% | [2] 111% | [3] 83.4% | [4] 104% | [5] 99.2% | [6] 95.4% | [7] 100% | [9] 99.5% | [10] 103%
